According to PubChem BioAssay AID1030 (National Center for Advancing Translational Sciences (NCATS), 2008):
Out of some 220,000 compounds screened, about 16,000 (7.3%) were called active. Entries that show only a call come without a potency. About 25% were inconclusive and are not listed. This is one part of a sample in which actives are shown more often than they occur. Calls follow the shape of the dose curve; as a rule, active = well fitted inhibition curve with a large enough effect (not every such curve was filed as active); inconclusive = small, poorly fitted or top-dose-only effect, or another doubt; inactive = no such curve, though single readings can be large or run the other way.

biological target: Aldehyde dehydrogenase 1A1 (Homo sapiens) (UniProt P00352); experiment: qHTS Assay for Inhibitors of Aldehyde Dehydrogenase 1 (ALDH1A1); settings: Purified ALDH1A1, NADH fluorescence, propionaldehyde substrate; series mostly up to 75.3 µM
Potency is read from the fitted curve at half-maximal effect.

Sequence of Aldehyde dehydrogenase 1A1 (Homo sapiens) (P00352 whole entry, looked up): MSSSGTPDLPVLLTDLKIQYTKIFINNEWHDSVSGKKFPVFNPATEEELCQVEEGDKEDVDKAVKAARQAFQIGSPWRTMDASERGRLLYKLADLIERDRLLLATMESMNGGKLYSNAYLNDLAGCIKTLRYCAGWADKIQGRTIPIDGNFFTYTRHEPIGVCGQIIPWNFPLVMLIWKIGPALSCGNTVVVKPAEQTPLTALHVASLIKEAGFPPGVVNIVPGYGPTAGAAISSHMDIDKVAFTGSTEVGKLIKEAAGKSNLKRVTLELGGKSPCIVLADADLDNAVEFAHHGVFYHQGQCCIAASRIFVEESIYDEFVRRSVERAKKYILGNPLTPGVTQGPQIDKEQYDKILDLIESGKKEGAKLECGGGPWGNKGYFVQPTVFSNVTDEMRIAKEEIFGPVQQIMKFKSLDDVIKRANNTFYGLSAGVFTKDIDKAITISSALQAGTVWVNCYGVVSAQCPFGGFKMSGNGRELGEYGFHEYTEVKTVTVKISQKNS

| SMILES | Potency |
| --- | --- |
| O=C(NCC1CCC(C(=O)O)CC1)OCc1ccccc1 (centres undefined) | inactive |
| Cn1c(=O)[nH]c(=O)c2c1nc(Br)n2CCCCSc1nc2ccccc2o1 | inactive |
| O=C(CSc1ncn[nH]1)NCc1ccc2c(c1)OCO2 | inactive |
| COc1ccc(NC(=O)c2cc3nc(-c4ccccc4)cc(C)n3n2)cc1OC | inactive |
| CCOc1ccc(Br)cc1S(=O)(=O)Nc1ccc(C(=O)OC(C)C(=O)N(C)c2ccccc2)cc1 (centres undefined) | inactive |
| Cc1ccc(C(=O)CS(C)(=O)=O)cc1 | inactive |
| CNC(=O)CN1C(=O)c2ccccc2S1(=O)=O | inactive |
| O=C(CSc1nnc(-c2ccco2)n1Cc1ccccc1)NC(=O)NCc1ccco1 | 15.8 µM (active) |
| Fc1cccc(Cl)c1CSc1ccc(-c2ccco2)nn1 | 20 µM (active) |
| C=CCN(c1ccc(Cl)cc1)S(=O)(=O)c1cccc(C(=O)OCC(=O)N(C)C)c1 | inactive |
| COc1ccc(-c2nc(CN3CCN(c4ncccn4)CC3)c(C)o2)cc1C | inactive |
| C/C(=N\N)c1c(-c2ccccc2)c2cc(Br)ccc2[nH]c1=O | inactive |
| CCO[C@@H]1OC(C(=O)N2CCOCC2)=C[C@H](C)[C@H]1CCCO | inactive |
| CCOC(=O)C(=Cc1ccccc1OC)C(=O)OCC | inactive |
| C=CCC(C(=O)c1ccccc1)[N+](C)(C)CC=C (centres undefined) | inactive |
| CCCOC(=O)c1[nH]c2c(c1C)C(=O)CC(c1cc(OC)c(OC)c(OC)c1)C2 (centres undefined) | 0.355 µM (active) |
| COC(=O)c1sccc1NC(=O)CCC1CCCC1 | inactive |
| CCCn1c(SCC(=O)Nc2ccc(C)c(S(=O)(=O)N3CCOCC3)c2)n[nH]c1=O | inactive |
| O=S(=O)(c1cccc(C(F)(F)F)c1)N1CCN(c2cnccn2)CC1 | inactive |
| CC1CCCN(CC(O)COCc2ccccc2)C1 (centres undefined) | inactive |
| CCN(CC)S(=O)(=O)c1cccc(C(=O)Nc2ccccc2)c1 | inactive |
| Cc1ccc(NC(=O)N2CCC(C(=O)NCc3ccc(F)cc3)CC2)cc1 | inactive |
| Cc1ccc(NC(=O)Nc2cccc(C(F)(F)F)c2)nc1 | inactive |

| SMILES | Potency |
| --- | --- |
| Cc1ccc(NC(=O)C2(N3CCC3=O)CCCCC2)cc1 | inactive |
| CC(C)(O)C(=O)NN(C(=O)c1ccccc1)c1cccc(Br)c1 | inactive |
| Cc1ccc(S(=O)(=O)NCCSC(C)(C)C)cc1 | 17.8 µM (active) |
| CN1CCC(=NNC(=O)c2ccc(N(Cc3ccc(Cl)cc3)S(C)(=O)=O)cc2)CC1 | 8.91 µM (active) |
| Cc1cc(C)cc(OCC(=O)Nc2nc3ccc([N+](=O)[O-])cc3s2)c1 | inactive |
| N#Cc1ccc(COC(=O)Cn2nnc(-c3ccccc3)n2)cc1 | inactive |
| O=C(Nc1ccon1)c1sc2ccccc2c1Cl | inactive |
| COCCCNCC(=O)Nc1sc(C)c(C)c1C(=O)OC | 11.2 µM (active) |
| O=c1c2ccccc2oc2nc(C3CCCCC3)n(Cc3ccco3)c(=O)c12 | inactive |
| COc1ccc(C)cc1-n1nnnc1SCc1nc2ccccc2c(=O)[nH]1 | 39.8 µM (active) |
| COc1ccccc1C(=O)Nc1ccc(NC(=O)c2ccco2)c(C)c1 | 8.91 µM (active) |
| O=[N+]([O-])c1ccc(NCCCO)c(C(F)(F)F)c1 | 15.8 µM (active) |
| CC1CCN(C(=S)c2cccc(O)c2)CC1 | 31.6 µM (active) |
| Cc1cc(/C=N/NC(N)=O)c(C)n1C1CCCCC1 | inactive |
| COc1cccc(OC)c1C(=O)Nc1ccc(N2CCCCC2)cc1 | inactive |
| CC1(C)Oc2ccc3ccc(=O)oc3c2/C(=C/NCCO)C1=O | 25.1 µM (active) |
| CCSc1nnc(NC(=O)c2ccc(C)cc2)s1 | inactive |
| CC(OC(=O)c1ccc2ccccc2n1)C(=O)c1ccccc1 (centres undefined) | inactive |
| Cc1nn(Cc2ccc(Cl)cc2)c(Cl)c1/C=N/NC(=O)c1cccnc1 | inactive |
| CCn1c(COc2ccc(OC)cc2)nnc1SCC(=O)Nc1cc(OC)ccc1OC | inactive |
| CC(=O)c1cccc(NC(=O)[C@@H](NC(N)=O)C(C)C)c1 | inactive |
| O=C(Nc1cccc(NC(=O)N2CCN(c3ccccc3)CC2)c1)N1CCN(c2ccccc2)CC1 | inactive |
| COc1ccc(C(=O)Nc2ccc(-n3nncc3C(C)(C)C)cc2)cc1 | inactive |

| SMILES | Potency |
| --- | --- |
| O=C(COC(=O)CCCNC(=O)c1ccc(Cl)cc1)Nc1cc(Cl)ccc1Cl | inactive |
| COc1ccc(NC(=O)C(Br)C(C)C)cc1 (centres undefined) | inactive |
| O=C1c2ccccc2C(=O)N1CCC(O)C[N+](=O)[O-] (centres undefined) | 22.4 µM (active) |
| CCOc1ccc(-c2n[nH]c(C)c2-c2ccccn2)c(O)c1 | inactive |
| O=C(CC12CC3CC(CC(C3)C1)C2)NCc1ccco1 | inactive |
| O=C(CSCc1ccc(Cl)cc1)N1CCN(Cc2ccc3c(c2)OCO3)CC1 | inactive |
| Cc1ccc(Cl)cc1NC(=O)COC(=O)CC(C)(C)C | 8.91 µM (active) |
| N/C(=N\OC(=O)COc1ccc([N+](=O)[O-])cc1)c1ccc(Br)cc1 | inactive |
| O=C(/C=C/c1ccc(OCc2c(F)cccc2Cl)cc1)N1CCOCC1 | inactive |
| O=C(NCc1ccco1)c1ccc(NS(=O)(=O)c2cccc([N+](=O)[O-])c2)cc1 | inactive |
| Cn1nnnc1SCC(=O)Nc1nc2ccccc2s1 | inactive |
| C=CCn1c(SCC(=O)/C(C#N)=C(\C)N)nc2sc(C)c(C)c2c1=O | inactive |
| C[C@@H](O)c1nc2ccccc2n1N | inactive |
| CCc1ccccc1NC(=S)N(CCN1CCCCCC1)Cc1ccco1 | inactive |
| C=C1O[C@@](CO)(n2cnc3c(N)ncnc32)[C@H](O)[C@@H]1O | inactive |
| Cc1nc(CN2CCN(C(=O)CCc3nnc(Cc4c[nH]c5ccccc45)o3)CC2)cs1 | inactive |
| Cc1cc(C)nc(N(C#N)CC(=O)Nc2ccccc2)n1 | 15.8 µM (active) |
| COc1ccc(OC)c2[nH]c(=O)c(CCNC(=O)C(=O)c3c[nH]c4ccccc34)cc12 | inactive |
| CCc1ccc(Oc2coc3cc(OC(=O)c4cc5ccccc5oc4=O)ccc3c2=O)cc1 | inactive |
| COc1ccc(CN(C(=O)c2cccs2)c2nccs2)cc1OC | inactive |
| C=CCN(CC=C)CCOc1ccccc1[N+](=O)[O-] | inactive |
| CC(NC(=O)C(=O)N/N=C/c1ccc(Cl)cc1)c1ccccc1 (centres undefined) | inactive |
| O=C(NNC(=S)NCc1ccccc1)c1ccc(OC(F)F)cc1 | inactive |
